CDC25B-CDK2 inh: primary biochemical HTRF screen for blockers of M-phase inducer phosphatase 2 binding to CDK2/cyclin A. z-score (concentration not given with the values). P30305+P24941. AID 1259370, 2018. 94,000 compounds, 0.72% hits. HTRF CDC25B-CDK2/CyclinA binding, anti-His/anti-Flag; hits give high values; in the data active = z-score above about 3.2
HIV TAR-Tat: TAR RNA-Tat peptide displacers, HIV-1, primary screen, biochemical, FRET, FAM/TAMRA-labeled Tat. HIV-1 TAR RNA, Tat peptide displacement FRET; hits give high values. z-score (concentration not given with the values). 100,000 compounds, 0.6% hits. AID 1259389, 2018; active = z-score of 3 or more in at least 2 runs
An asterisk follows results filed as active; . = not tested or not shown. In the library only some 0.86% were active in any assay of this set; here they are far more common.

SMILES	CDC25B-CDK2 inh	HIV TAR-Tat
O=C1CCc2cc(S(=O)(=O)N3CCc4ccccc43)cc3c2N1CCC3	.	1.12
Cc1ccc(S(=O)(=O)Nc2cc(Cl)c(O)c3ncccc23)cc1	13.6*	1.5
COc1cccc(-c2nc(-c3cccs3)c(-c3cccs3)[nH]2)c1	-1.6	.
CCN1C(=O)c2cccc3c(NC(=O)c4ccc(Cl)s4)ccc1c23	16.1*	.
CCc1ccc(S(=O)(=O)Nc2cc(-c3c(O)ccc4ccccc34)c(O)c3ccccc23)cc1	0.58	.
Clc1ccc(OCCn2cnc3ccccc32)cc1	-2.07	0.65
Cn1c(=O)[nH]c2nnc(-c3cccnc3)nc2c1=O	-1.67	0.12
CCc1nnc2sc(/C=C/c3ccco3)nn12	-1.14	8.4*
O=C1CCCN1CCCNc1nc2ccccc2c2nc(-c3cccnc3)nn12	-1.42	-0.6
CCOCCn1c(=O)c2c(nc3n2CCN3c2ccc(Cl)cc2)n(C)c1=O	.	2.06
CCOc1ccc(C(=O)Nc2ccc3c(c2)C(=O)c2ccccc2C3=O)cc1	0.8	.
CCN(CC)c1ccc(Nc2nc(-c3sc(N)nc3C)cs2)cc1	0.23	5.68*
O=C(O)/C=C/C(=O)Nc1ccc(C(F)(F)F)cc1NC(=O)/C=C/C(=O)O	-0.58	.
O=C(CCCn1c(=O)c2cccn2c2cccnc21)NCc1cccs1	.	-0.14
Cn1c2ccccc2n2nc(CCC(=O)O)c(=O)nc12	-1.2	1.24
CC(=O)c1ccc2ccccc2c1OC(=O)c1cccnc1	-1.56	.
CCn1cc(C2=NOC(C(=O)Nc3c(C)n(C)n(-c4ccccc4)c3=O)C2)c(C)n1 (stereo unspecified)	-1.12	-1.31
CCC(=O)OCc1cc(=O)n2nc(-c3cccs3)sc2n1	.	19*
Cc1ccc(SCC(=O)OCc2cc(=O)n3nc(-c4cccs4)sc3n2)cc1	.	0.74
CCC(=O)n1/c(=N/C(=N)N)nc(C)c2ccc(C)cc21	9.03*	.
Cc1cccn2c(=O)c3cc(C(=O)NC4CCSC4=O)sc3nc12 (stereo unspecified)	-1.29	-0.75
CCNc1nc(Nc2ccc(C)c(Cl)c2)c2cnn(C)c2n1	.	2.29
CCn1c(SCC(=O)Nc2nc(C)cs2)nnc1-c1cc2ccccc2o1	.	5.35*
Cc1cc(Nc2ccc(N3CCN(C)CC3)cc2)nc(C)n1	11.5*	-1.55
CCOC(=O)c1c[nH]c2cc3c(cc2c1=O)OCO3	-0.46	.
SMILES	CDC25B-CDK2 inh	HIV TAR-Tat
CC1=C(C#N)C(=O)NC(=O)/C1=C\c1ccc(-c2ccccc2)o1	-5.59	.
O=C1C2=C(NC3=C(C(=O)c4ccccc43)C23C(=O)Nc2ccccc23)c2ccccc21	12.3*	.
O=S(=O)(c1ccc2[nH]c3c(c2c1)CCCCC3)N1CCCCC1	.	3.36*
CSc1ccc(C2C(C#N)=C(N)Oc3c2ccc2ccccc32)cc1 (stereo unspecified)	-0.13	-0.49
COc1cccc(C2C(C#N)=C3N=C(N)c4ccccc4N3C3=C2C(=O)CCC3)c1 (stereo unspecified)	-1.68	-1.69
COc1cccc(Cn2cc3c(-c4ccc(OC)c(OC)c4)nnc-3c3cc4c(cc32)OCCO4)c1	2.8	5.09*
O=c1cc(CSc2ccc(Cl)cc2)[nH]c(=O)[nH]1	-0.9	.
N[C@@H](Cc1ccc([N+](=O)[O-])cc1)C(=O)O	-1.48	.
Cn1c2c(c(=O)n(C)c1=O)C(c1ccc(Cl)cc1)C(C#N)=C(N)O2 (stereo unspecified)	-2.67	.
COc1ccc(N2CSC3=C(C#N)C(c4ccc(O)c(OC)c4)CC(=O)N3C2)cc1 (stereo unspecified)	4*	-1.64
O=C(/C=C/c1cccs1)NC(=S)Nc1ccccc1	8.26*	.
COc1cccc(C2CC(=O)N3CN(CCCc4ccccc4)CSC3=C2C#N)c1 (stereo unspecified)	4.95*	1.35
CCOC(=O)CC(=O)CSc1nc(C)c2ccc(C)cc2n1	-1.77	-7.56
Cc1nn(CC(=O)Nc2sc3c(c2C(=O)OC(C)C)CCCC3)c(C)c1[N+](=O)[O-]	-1.33	0.17
N[C@@H](Cc1cnc[nH]1)C(=O)O	-0.77	.
Cc1cc(OC(=O)c2cccc(F)c2)n(-c2ccccc2)n1	-2.64	.
COC(=O)C1=C(C(=O)OC)SC(=C2C(=S)C(C)(C)Nc3ccc(C)cc32)S1	17.9*	1.63
Cc1ccc(C)c(NS(=O)(=O)c2ccc(N3CCCCS3(=O)=O)cc2)c1	.	0.94
CCOC(=O)C1=C(C)NC(C)=C(C(=O)OC)C1c1cccc(Cl)c1Cl (stereo unspecified)	0.44	.
O=C(CSc1nc2ccc(NC(=O)c3ccco3)cc2s1)Nc1nccs1	0.57	0.7
CCc1nnc2sc(-c3cccc(F)c3)nn12	-0.46	-0.29
O=c1c(O[C@@H]2OC([C@H](O)CO)[C@H](O)[C@H]2O)c(-c2ccc(O)c(O)c2)oc2cc(O)cc(O)c12 (stereo partly specified)	.	26.9*
O=C(NCCN1CCN(c2ccccc2)CC1)Nc1ccc(F)cc1F	-2.04	7.7*
N[C@@H](Cc1ccc(O)c(O)c1)C(=O)O	0.41	23.5*
CCOC(=O)c1nn(-c2ccc(Cl)cc2)c(=O)c(C#N)c1C	-1.22	0.3
SMILES	CDC25B-CDK2 inh	HIV TAR-Tat
COc1cc(-c2oc3cc(O)cc(O)c3c(=O)c2O)ccc1O	.	1.75
CC(=O)N1N=C(CSc2nnc(-c3ccccc3)n2-c2ccccc2)OC1c1ccc(C)o1 (stereo unspecified)	.	0.39
CCNc1cc(N2CCN(CCO)CC2)c2noc3c2c1C(=O)c1ccccc1-3	8.13*	15.5*
COc1cccc(C2Nc3cccc4cccc(c34)N2)c1O	0.43	21.9*
COc1ccc(C2CC(=O)N3CN(Cc4ccco4)CSC3=C2C#N)cc1 (stereo unspecified)	3.17*	1.8
Nc1c(-c2nc(-c3ccccc3)cs2)c2ccccn2c1C(=O)c1cccs1	24.6*	0.36
CN(CC1CCCO1)S(=O)(=O)c1ccc(C(=O)Nc2sc3c(c2C(N)=O)CCC3)cc1 (stereo unspecified)	.	7.58*
Cc1sc2ncnc(Nc3ccc4c(c3)OCO4)c2c1C	.	0.84
Cc1onc(-c2ccccc2)c1NC(=O)Nc1ccccc1N1CCOCC1	-1.62	.
Cc1nonc1NC(=O)N1CCOCC1	-1.39	1.34
Cc1ccc2oc(=O)c3cnn(CC(=O)N(CCC(C)C)Cc4ccco4)c3c2c1	-1.49	2.94
CCCN(Cc1cccs1)C(=O)Nc1ccc(F)cc1	-1.23	1.33
O=C(O)c1cc(=O)c(O)c2c(O)c(O)ccc2c1	.	25.1*
N#CC1=C2N=C(N)c3ccccc3N2C2=C(C(=O)CCC2)C1c1ccc(Cl)cc1 (stereo unspecified)	-1.28	1.53
Cc1c(Br)sc(Br)c1-c1ccccc1	-1.15	.
